# In the supplement of paper PMC8728848:
# Only a selection was taken, and the strongest signals are over-represented in it overall.
# B1: HHL-1 (Homo sapiens), P07306 (protein)
# chain: TKEYQDLQHLDNEESDHHQLRKGPPPPQPLLQRLCSGPRLLLLSLGLSLLLLVVVCVIGSQNSQLQEELRGLRETFSNFTASTEAQVKGLSTQGGNVGRKMKSLESQLEKQQKDLSEDHSSLLLHVKQFVSDLRSLSCQMAALQGNGSERTCCPVNWVEHERSCYWFSRSGKAWADADNYCRLEDAHLVVVTSWEEQKFVQHHIGPVNTWMGLHDQNGPWKWVDGTDYETGFKNWRPEQPDDWYGHGLGGGEDCAHFTDDGRWNDDVCQRPYRWVCETELDKASQEPPLL
# Assays:
# Assay in all cases: glycan array binding signal (z-score within array); higher = stronger binding
# Details in all cases: glycan notation: IUPAC condensed, linker removed
# [1] = biological target: Fuc(a1-2)Gal(b1-3)GlcNAc(b1-3)[Gal(b1-4)[Fuc(a1-3)]GlcNAc(b1-6)]Gal(b1-4)Glc
# In short: (§1)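 Glycan array binding is given as a within-array Z-score, which can be read as non-binding when negative. The arrays, 3228 of them, came from the Consortium for Functional Glycomics database and were retained only where the protein sequence was available. Z-scores were averaged across arrays of the same protein sequence at different concentrations or buffers and across linkers.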
# [2] = biological target: Fuc(a1-2)Gal(b1-4)GlcNAc(b1-2)Man(a1-3)[Fuc(a1-2)Gal(b1-4)GlcNAc(b1-2)Man(a1-6)]Man(b1-4)GlcNAc(b1-4)GlcNAc
# In short: as §1
# [3] = biological target: Fuc(a1-2)[GalNAc(a1-3)]Gal(b1-4)GlcNAc(b1-3)Gal(b1-4)GlcNAc(b1-3)Gal(b1-4)GlcNAc
# In short: as §1
# [4] = biological target: Fuc(a1-2)[GalNAc(a1-4)]Gal(b1-4)GlcNAc
# In short: as §1
# Gal(a1-2)Gal = biological target: Gal(a1-2)Gal
# In short: as §1
# [5] = biological target: Gal(a1-3)[Gal(a1-4)]Gal(b1-4)GlcNAc
# In short: as §1
# Gal(a1-4)Gal(b1-4)GlcNAc = biological target: Gal(a1-4)Gal(b1-4)GlcNAc
# In short: as §1
# [6] = biological target: Gal(b1-4)GlcNAc(b1-6)Gal(b1-4)GlcNAc(b1-6)GalNAc
# In short: as §1
# [7] = biological target: Gal(b1-4)GlcNAc(b1-6)GalNAc
# In short: as §1
# Gal3S6S(b1-4)GlcNAc6S = biological target: Gal3S6S(b1-4)GlcNAc6S
# In short: as §1
# GalNAc(b1-3)Gal = biological target: GalNAc(b1-3)Gal
# In short: as §1
# [8] = biological target: GalNAc(b1-3)Gal(a1-4)Gal(b1-4)GlcNAc
# In short: as §1
# [9] = biological target: GalNAc(b1-3)Gal(a1-4)Gal(b1-4)GlcNAc(b1-3)Gal(b1-4)Glc
# In short: as §1
# [10] = biological target: GlcNAc(a1-4)Gal(b1-4)GlcNAc(b1-3)Gal(b1-4)Glc
# In short: as §1
# GlcNAc(b1-6)GalNAc = biological target: GlcNAc(b1-6)GalNAc
# In short: as §1
# Kdn(a2-3)Gal(b1-3)GlcNAc = biological target: Kdn(a2-3)Gal(b1-3)GlcNAc
# In short: as §1
# Kdn(a2-3)Gal(b1-4)GlcNAc = biological target: Kdn(a2-3)Gal(b1-4)GlcNAc
# In short: as §1
# Man(a1-3)[Man(a1-6)]Man = biological target: Man(a1-3)[Man(a1-6)]Man
# In short: as §1
# [11] = biological target: Man(a1-3)[Man(a1-6)]Man(a1-6)[Man(a1-2)Man(a1-3)]Man(b1-4)GlcNAc(b1-4)GlcNAc
# In short: as §1
# [12] = biological target: Neu5Ac(a2-3)Gal(b1-3)GalNAc
# In short: as §1
# [13] = biological target: Neu5Ac(a2-3)Gal(b1-3)GalNAc(b1-3)Gal(b1-4)GlcNAc
# In short: as §1
# [14] = biological target: Neu5Ac(a2-3)Gal(b1-3)[Neu5Ac(a2-3)Gal(b1-4)]GlcNAc
# In short: as §1
# Neu5Ac(a2-3)GalNAc = biological target: Neu5Ac(a2-3)GalNAc
# In short: as §1
# [15] = biological target: Neu5Ac(a2-6)GlcNAc(b1-4)GlcNAc
# In short: as §1
# [16] = biological target: Neu5Ac(b2-6)Gal(b1-4)GlcNAc
# In short: as §1
# Neu5Ac(b2-6)GalNAc = biological target: Neu5Ac(b2-6)GalNAc
# In short: as §1
# [17] = biological target: Neu5Gc(a2-3)Gal(b1-4)[Fuc(a1-3)]GlcNAc
# In short: as §1
# Neu5Gc(a2-6)GalNAc = biological target: Neu5Gc(a2-6)GalNAc
# In short: as §1
binder,measurement,setting,value
B1,glycan array binding signal (z-score),[1],0.628
same,glycan array binding signal (z-score),[2],-0.533
same,glycan array binding signal (z-score),[3],-0.3
same,glycan array binding signal (z-score),[4],7.69
same,glycan array binding signal (z-score),Gal(a1-2)Gal,0.419
same,glycan array binding signal (z-score),[5],0.667
same,glycan array binding signal (z-score),Gal(a1-4)Gal(b1-4)GlcNAc,-0.54
same,glycan array binding signal (z-score),[6],0.262
same,glycan array binding signal (z-score),[7],4.51
same,glycan array binding signal (z-score),Gal3S6S(b1-4)GlcNAc6S,0.503
same,glycan array binding signal (z-score),GalNAc(b1-3)Gal,4.09
same,glycan array binding signal (z-score),[8],5.53
same,glycan array binding signal (z-score),[9],5.52
same,glycan array binding signal (z-score),[10],-0.538
same,glycan array binding signal (z-score),GlcNAc(b1-6)GalNAc,7.59
same,glycan array binding signal (z-score),Kdn(a2-3)Gal(b1-3)GlcNAc,-0.538
same,glycan array binding signal (z-score),Kdn(a2-3)Gal(b1-4)GlcNAc,0.051
same,glycan array binding signal (z-score),Man(a1-3)[Man(a1-6)]Man,-0.472
same,glycan array binding signal (z-score),[11],-0.485
same,glycan array binding signal (z-score),[12],0.366
same,glycan array binding signal (z-score),[13],-0.541
same,glycan array binding signal (z-score),[14],-0.548
same,glycan array binding signal (z-score),Neu5Ac(a2-3)GalNAc,-0.482
same,glycan array binding signal (z-score),[15],0.387
same,glycan array binding signal (z-score),[16],-0.409
same,glycan array binding signal (z-score),Neu5Ac(b2-6)GalNAc,-0.515
same,glycan array binding signal (z-score),[17],0.159
same,glycan array binding signal (z-score),Neu5Gc(a2-6)GalNAc,-0.536
